# Source: PubChem BioAssay
# In the library only some 2.5% were active in any assay of this set; here they are far more common.
# 697 NFkB inh: lowers PMA/ionomycin-induced NF-kB signal in 697 B cells; actives 0.33% (n = 330,000); 697 B-cell NF-kB luciferase reporter, 16 h; inhibition, % at 4 µM; AID 435022; in the data active means inhibition above about 35%
# TMEM16A act: mouse TMEM16A channel activation, primary screen; Q8BHY3; HEK293 TMEM16A/YFP-H148Q/I152L, iodide quench fluorescence; stronger effect = lower value; B-score at 10 µM; actives 0.3% (n = 340,000); AID 623877;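 active means fluorescence-ratio B-score plate-corrected deviation score at least 3 library SD below zero, with starting fluorescence score within 5 deviations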;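 further: channel opened by trigger with iodide after compound preincubation; score built on the fluorescence ratio of max minus min over baseline; more negative score means more quench and so TMEM16A activation or potentiation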
# Target sequence (Q8BHY3 whole entry, looked up): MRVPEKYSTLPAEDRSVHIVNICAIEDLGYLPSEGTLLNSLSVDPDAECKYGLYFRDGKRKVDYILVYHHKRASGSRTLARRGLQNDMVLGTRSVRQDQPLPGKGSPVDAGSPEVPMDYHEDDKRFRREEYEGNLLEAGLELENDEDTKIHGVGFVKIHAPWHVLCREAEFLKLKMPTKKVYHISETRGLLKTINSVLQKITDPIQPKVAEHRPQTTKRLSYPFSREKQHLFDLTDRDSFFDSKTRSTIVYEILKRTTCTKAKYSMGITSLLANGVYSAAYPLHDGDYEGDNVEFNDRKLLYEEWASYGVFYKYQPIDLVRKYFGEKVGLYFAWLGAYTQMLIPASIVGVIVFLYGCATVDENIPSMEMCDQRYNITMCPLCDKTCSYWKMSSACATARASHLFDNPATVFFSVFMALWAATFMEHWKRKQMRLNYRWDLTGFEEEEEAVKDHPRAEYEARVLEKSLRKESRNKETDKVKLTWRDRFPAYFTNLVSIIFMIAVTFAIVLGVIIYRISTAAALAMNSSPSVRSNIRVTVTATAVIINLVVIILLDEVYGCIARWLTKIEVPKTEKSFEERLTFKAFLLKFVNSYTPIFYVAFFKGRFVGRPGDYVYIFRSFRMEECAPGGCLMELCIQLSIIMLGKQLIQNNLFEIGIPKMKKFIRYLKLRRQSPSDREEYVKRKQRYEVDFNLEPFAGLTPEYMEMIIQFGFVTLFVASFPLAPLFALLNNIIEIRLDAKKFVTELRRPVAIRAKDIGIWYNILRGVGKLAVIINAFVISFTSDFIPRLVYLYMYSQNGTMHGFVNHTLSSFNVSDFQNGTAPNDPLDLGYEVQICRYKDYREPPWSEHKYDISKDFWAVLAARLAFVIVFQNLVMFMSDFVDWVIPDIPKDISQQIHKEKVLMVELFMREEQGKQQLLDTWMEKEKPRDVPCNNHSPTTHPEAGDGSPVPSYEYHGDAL
# Jurkat NFkB inh: inhibitors of the PMA/ionomycin-induced NF-kB reporter in Jurkat cells. PMA/ionomycin-induced NF-kB luciferase reporter, luminescence. AID 435003. inhibition, % at 4 µM. actives 0.53% (n = 330,000); in the data active means inhibition above about 50%
# KLF5 inh: suppresses KLF5 promoter-driven expression. DLD-1 KLF5 promoter-luciferase reporter, luminescence. inhibition, % at 5 µM. actives 0.23% (n = 290,000);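 active means inhibition above a per-plate limit of that plate's mean compound inhibition plus 3 SD, cut at about 60% in these data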;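 further: 0% = DMSO wells and 100% = LY294002 at 200 µM; higher means less KLF5 promoter-driven luciferase light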
# ANO1 block: blocks the mouse calcium-activated chloride channel TMEM16A | actives 1.2% (n = 310,000) | AID 588511 | normalized B-score (activity score, 25-100; higher = stronger inhibition) at 10 µM | HEK293 TMEM16A/YFP iodide influx fluorescence, ionomycin;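 active means ratio plate-corrected score three or more library SD toward inhibition, starting fluorescence score within five deviations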;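 further: score derived from kinetic fluorescence span divided by baseline fluorescence per well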
# aSyn UTR inh: 5' untranslated region of α-synuclein, MLPCN primary screen | alpha-synuclein 5'UTR reporter, inhibitor activity | inhibition, % (tested at 7.5 µM) | actives 0.82% (n = 300,000); in the data active means inhibition above about 60%;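 further: H4 neuroglioblastoma cells stably carrying SNCA 5'UTR luciferase fusion; 0% = DMSO wells and 100% = positive control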
# An asterisk follows results filed as active; i = inactive; nt = no result given; ! = repeats disagree.
SMILES,697 NFkB inh,TMEM16A act,Jurkat NFkB inh,KLF5 inh,ANO1 block,aSyn UTR inh
O=c1c2ccccc2nc(SCc2ccc([N+](=O)[O-])cc2)n1-c1ccccc1,3.0,i,2.5,-3.9,i,10.6
CSc1ccccc1OCc1cc(C(=O)N2CCC(Oc3cccnc3)CC2)no1,-98.9,i,-22.8,-62.6,25*,-16.4
COc1ccc(Cc2nnc(SCC(=O)N(C)CC(=O)Nc3ccc(C)cc3)o2)cc1,13.9,i,4.9,nt,i,15.5
Cc1ccc(S(=O)(=O)c2c(C)nn(C(C)(C)C)c2OC(=O)C2CCCC2)cc1,4.4,i,4.3,-70.0,25*,-26.8
COc1ccc(O)c(/C=N/NC(=O)c2ccc(CSc3nc(C)cc(C)n3)cc2)c1,-30.1,i,26.8,21.9,i,19.5
Cc1nn(C(C)(C)C)c(OC(=O)C2CCCC2)c1S(=O)(=O)c1ccccc1,nt,i,nt,2.0,nt,-44.0
C=C(C)C(=O)OCC(O)COc1ccc(C(C)(C)c2ccc(OCC(O)COC(=O)C(=C)C)cc2)cc1 (stereo unspecified),-25.9,i,0.1,nt,100*,14.6
O=C(Cn1cncn1)N/N=C/c1ccccc1O,-17.2,i,-6.8,-17.1,i,-3.7
O=C(N/N=C/c1sc(N2CCOCC2)nc1-c1ccccc1)c1cccc(S(=O)(=O)N2CCCC2)c1,14.5,i,40.5,-7.0,i,98.9*
CCc1cccc(NC(=O)CCc2c(C)nn(-c3ccc(N4CCOCC4)nn3)c2C)c1,-27.9,i,-1.5,-30.2,i,-8.4
COc1ccc(C2=Nn3c(nnc3-c3ccccc3OC)SC2)cc1OC,nt,i,nt,55.5,i,107.0*
O=C(CSc1nc2ncc(Cl)cc2[nH]1)Nc1ccccc1-c1ccccc1,15.9,i,-0.7,-15.5,100*,-11.8
O=C(NCc1ccco1)c1ccc(Cn2c(=O)c3sccc3n(Cc3cccc(F)c3)c2=O)cc1,-2.6,i,9.2,16.6,i,35.7
Cc1nc2sccn2c1-c1csc(NCc2ccccc2)n1,-40.7,i,18.9,-38.9,25*,-9.8
Cc1ccc(NC(=O)C(=O)Nc2ccccn2)cc1,-108.3,i,-94.7,-137.6,i,71.0*
O=C(Nc1ccc(Cl)c(S(=O)(=O)Nc2ccccc2Cl)c1)c1cccs1,3.3,i,-5.0,-30.9,25*,10.3
Oc1ccc(Nc2nc(N3CCCC3)c3ccccc3n2)cc1,-43.3,i,-14.9,-18.5,i,i
COc1ccc(-c2nc(-c3ccccn3)ncc2S(C)(=O)=O)cc1,-9.1,i,-8.4,-11.2,i,14.1
CCCCC[C@H]1CN(Cc2ccccc2)C(=O)[C@@H]1CC(=O)NCc1ccccc1,3.2,i,10.7,-19.4,i,4.2
O=C1c2ccccc2C(=O)c2c1oc(C(F)(F)F)c2C(=O)c1ccccc1,-4.4,i,18.8,-43.8,i,100.9*
O=S(Cc1ccc(Cl)cc1)c1ccccc1 (stereo unspecified),nt,i,nt,nt,nt,nt
Cc1ccc(C)c(NC(=S)NC(NC(=O)Cc2cccc3ccccc23)C(Cl)(Cl)Cl)c1 (stereo unspecified),-0.4,i,5.4,-11.6,i,111.7*
COc1ccc(C2C(C(=O)Nc3cccc(C)n3)CCC(=O)N2c2ccc(OC)cc2)cc1 (stereo unspecified),-30.5,nt,-11.9,8.1,i,73.1*
CN1CCN(c2ccccc2NC(=O)c2ccc(-c3ccc(Cl)c(Cl)c3)o2)CC1,-2.2,i,6.8,-11.9,i,7.8
CC(=O)N1c2ccc(S(=O)(=O)NCCC(=O)Nc3ccc(OC(F)(F)F)cc3)cc2CC1C (stereo unspecified),-9.4,i,7.0,4.2,i,2.1
SMILES,697 NFkB inh,TMEM16A act,Jurkat NFkB inh,KLF5 inh,ANO1 block,aSyn UTR inh
CCN(CC)c1ccc(/C=C2\C(=O)N(c3nnc(C)c(=O)[nH]3)N=C2C)cc1,-5.0,-5.68*,20.8,-44.3,i,-17.2
O=C(CCCc1ccccc1)Nc1ccnn1C1CCN(Cc2ccc(Cl)cc2)CC1,-24.7,i,14.0,-20.1,i,16.7
COc1cccc(/C=N/NC(=O)c2ccc3nc[nH]c3c2)c1O,29.9,i,-2.1,-39.7,i,1.2
N#CC1=C(N)Oc2cc(N)ccc2C1c1cccc(Br)c1 (stereo unspecified),-64.7,i,49.2,61.1,i,118.8*
O=C(Nc1ccc2nc(-c3ccccc3)oc2c1)c1ccco1,-16.1,-13.9*,-32.5,-38.5,i,-226.8
O=C(c1ccc2ccccc2c1)C1CCCN(C(=O)c2noc3c2CCCC3)C1 (stereo unspecified),-2.1,i,-0.1,-14.7,25*,7.9
Cc1cccc(NC(=O)NCc2cccnc2)c1C,9.0,i,-2.6,-28.6,i,-6.2
O=C(COc1ccc(Br)cc1Cl)NNC(=O)c1ccccc1,18.3,i,-6.1,nt,nt,nt
Oc1ccc(NCc2cccc(OCc3ccc(F)cc3)c2)cc1,-7.9,i,-18.0,-33.0,25*,nt
CC(=C\c1ccccc1)/C=C1/SC(=S)N(CCCC(=O)O)C1=O,-11.5,i,9.5,-17.2,i,66.6*
C=C(CN(C)C)C(=O)c1ccc(OC2OC(COC(C)=O)C(OC(C)=O)C(OC(C)=O)C2OC(C)=O)cc1 (stereo unspecified),nt,i,nt,nt,nt,nt
Cc1ccc(S(=O)(=O)N2[C@@H](c3ccccc3F)C(C(=O)O)=CC[C@H]2c2ccc(C(C)C)cc2)cc1,9.4,i,17.3,nt,100*,nt
O=[N+]([O-])c1cc(S(=O)(=O)N2CCCCCC2)ccc1F,nt,-6.59*,nt,-9.4,i,nt
CCCCCCCCCCOC(=O)Cn1c(COc2ccc(OC)cc2)[n+](C)c2ccccc21,-5.7,i,40.9,-38.9,25*!,25.0
CCc1ccc(C(C)NC(=O)c2ccc3c(c2)OCO3)cc1 (stereo unspecified),-4.4,i,-3.8,-6.8,i,9.8
CCOC(=O)c1c(NC(=O)CSc2nc3cc(Cl)ccc3s2)sc(C(C)=O)c1C,-24.9,nt,-9.1,-20.7,i,-26.1
O=[N+]([O-])c1ccc(Cl)cc1Sc1nc2ccccc2o1,22.0,i,2.0,-32.0,i,68.6*
CCOc1ccccc1NC(=O)CSc1nncc2ccccc12,-3.0,i,0.7,-1.7,i,0.6
COc1ccc(S(=O)(=O)N(C)c2nc3ccccc3n3c(CC(C)C)nnc23)cc1,-9.6,i,8.0,-40.3,i,4.3
COC(=O)c1sc(Nc2ccccc2)nc1C,-47.8,i,-57.6,-27.0,i,-156.7
COc1ccc(N(Cc2cc3cc(C)ccc3[nH]c2=O)C(C)=O)cc1,-13.9,i,-24.5,-53.8,i,12.4
N#CC1=C(SCC(=O)Nc2cccc3cccnc23)NC(=O)C(C#N)C12CCCCC2 (stereo unspecified),-0.8,i,5.2,-9.1,100*,-12.6
NS(=O)(=O)c1ccc(NC(=O)c2cc(Cl)ccc2Cl)cc1,5.3,-5.48*,-10.6,-16.5,i,-7.7
CC(=O)N(Cc1ccc(F)cc1)C1=C(NCc2ccccc2)C(=O)c2ccccc2C1=O,nt,i,nt,41.6,nt,91.7*
